Each structure is given as a SMILES string. In all, about 10,000 compounds went through this assay and about 25 (0.2%) were called active. Entries that show only a call come without a potency. This is one part of a sample in which actives are shown more often than they occur. Potency and affinity values are given separately. Values without a mark were called inactive.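 How the source made its calls: active means top tenth filtered wells with inhibition above zero that passed visual or statistical confirmation; inactive means the rest, including hits rejected on review.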

The experiment in a line: inhibitors of TNFa-induced VCAM-1 surface display, imaging, high-content imaging, pooled HUVEC, TNFa stimulus (AID 456).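 On inhibition: VCAM-1 immunofluorescence minus red nonspecific channel after plate median normalization.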 Particulars: HUVEC TNFa-induced VCAM-1 surface expression, immunofluorescence imaging;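 compounds screened at 5 µM final in the well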.
For orientation: inhibition means the percentage by which the read-out fell short of the control. Take `COC(=O)CCN(C(=O)c1ccc2c(c1)OCO2)c1ccccn1`: the inhibition entry was “inactive”. For `CCOc1ccc(N(CC(=O)NC2CCCC2)S(=O)(=O)c2c(C)[nH]c(=O)[nH]c2=O)cc1` the value was “inactive”; for `CC1Oc2ccccc2N(CC(=O)N(Cc2ccccc2)Cc2ccccn2)C1=O` (centres undefined), “inactive”; for `O=C(CC1Oc2ccccc2NC1=O)NCCCN1CCOCC1` (centres undefined), “inactive”. For the molecule `O=C(Nc1ccc(N2CCOCC2)c(Cl)c1)c1ccc(Br)o1`, the inhibition result is “inactive”.

As for `O=C(CCn1c(=O)oc2ccccc21)NCCN1CCOCC1`, the inhibition result is “inactive”. In the case of `Cc1ccc(S(=O)(=O)N2CCCC(c3nnc4n3-c3ccccc3SC4)C2)cc1` (centres undefined), the inhibition result was “inactive”. For `c1cc2c(cc1Nc1nc(-c3ccc4c(c3)OCO4)cs1)OCCO2` the value was “inactive”; for `CC1(C)CC(CCNC(=O)c2ccco2)CC(C)(C)N1`, “inactive”; for `COc1ccc(Br)cc1S(=O)(=O)N1CCOCC1`, “inactive”. `Cn1ccnc1SCC(=O)Nc1ccc2ccccc2c1`: the inhibition result is “inactive”. Under `COC(=O)c1cc(Oc2ccc(C(=O)OC)cc2N)cc(C(=O)OC)c1` stands “inactive”; under `CC(C)(C)OC(=O)N1CCC(C(=O)N2CCCCCC2)CC1`, “inactive”. As to `COC(=O)c1cn(C(=O)c2ccc(Br)o2)c2ccccc12`, the inhibition entry is “inactive”. For `CCC(C)(C)n1nnnc1C(c1ccc(OC)c(OC)c1)N1CCN(c2ccccc2)CC1` (centres undefined) the value was “inactive”; for `CN(c1cccc(NC(=O)COc2ccccc2)c1)S(C)(=O)=O`, “inactive”.

`COc1ccccc1-c1noc(-c2ccco2)n1`: the inhibition result is “inactive”. Under `Cc1ccc(NC(=O)c2ccco2)c(NC(=O)CN2C(=O)c3ccccc3C2=O)c1` stands “inactive”; under `O=C(NCc1ccccc1)C1CCCN1S(=O)(=O)c1cccc2cccnc12` (centres undefined), “inactive”.

In the case of `COc1ccc2ccccc2c1CN1CCN(C)CC1`, the inhibition entry was “inactive”.

With `Cc1cc(NCCN2CCOCC2)n2nc(C)c(-c3ccccc3)c2n1`, the inhibition entry is “inactive”. Turning to `Cc1nc2sccn2c(=O)c1CCN1CCC(=C(c2ccc(F)cc2)c2ccc(F)cc2)CC1`, the inhibition was 87.2%. For `Cc1n[nH]c(C)c1S(=O)(=O)N1CCCCCC1` the value was “inactive”; for `CN(C)S(=O)(=O)c1ccc(Oc2ccc(S(=O)(=O)N(C)C)cc2)cc1`, “inactive”; for `Cc1cc(Cl)ccc1NC(=O)CSc1nnc(Cc2cccs2)n1Cc1ccco1`, “inactive”. As to `Cn1c(=O)c2c(nc(SCCCC#N)n2Cc2c(F)cccc2Cl)n(C)c1=O`, the inhibition was 72.9% (active). In the case of `Cc1ccc2nc(C(F)(F)F)c(C#N)c(N)c2c1`, the inhibition was 74.6% (active). With `CCCCN(CCCC)CCn1cnc2c([nH]c3ccc(OC)cc32)c1=O`, the inhibition result was “inactive”. For `COc1ccc(-c2nn3c(-c4ccncc4)nnc3s2)cc1OC` the value was “inactive”.
